From PubChem BioAssay AID1788 (Vanderbilt High Throughput Screening Facility, 2009)
The source made the active and inactive calls. How the calls were made is not given here.

Test: PubChem AID 1788
Settings: MDS Pharma lead profiling panel, radioligand binding; GABAA central (rat), Flunitrazepam site; at 10 µM; active compounds read high

SMILES: CCOC(=O)N1CCC(NCCNC(=O)c2ccccc2C)CC1
- inhibition: -12% (inactive)
